In the supplement of paper PMC8728848:
This is one part of a sample in which the strongest signals are shown more often than they occur.

Tests used:
Assay in all cases: glycan array binding signal (z-score within array); higher = stronger binding
Details in all cases: glycan notation: IUPAC condensed, linker removed
[1] = biological target: Fuc(a1-2)Gal(b1-3)GalNAc(b1-3)Gal
Outline: (§1)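 Arrays were curated from the Consortium for Functional Glycomics database, 3228 in total, and kept only where the protein sequence was available. Binding is expressed as a within-array Z-score. This score was averaged across arrays of the same protein sequence at different concentrations or buffers and across linkers, and negative values can be read as non-binding.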

[2] = biological target: Fuc(a1-2)Gal(b1-3)GlcNAc(b1-3)GalNAc
Outline: as §1

[3] = biological target: Fuc(a1-2)Gal(b1-4)Glc
Outline: as §1

[4] = biological target: Fuc(a1-2)Gal(b1-4)GlcNAc6S
Outline: as §1

[5] = biological target: Fuc(a1-2)Gal(b1-4)[Fuc(a1-3)]GlcNAc(b1-2)[Fuc(a1-2)Gal(b1-4)[Fuc(a1-3)]GlcNAc(b1-4)]Man(a1-3)[Fuc(a1-2)Gal(b1-4)[Fuc(a1-3)]GlcNAc(b1-2)Man(a1-6)]Man(b1-4)GlcNAc(b1-4)GlcNAc
Outline: as §1

[6] = biological target: Fuc(a1-2)Gal(b1-4)[Fuc(a1-3)]GlcNAc(b1-3)Gal(b1-4)[Fuc(a1-3)]GlcNAc(b1-3)Gal(b1-4)[Fuc(a1-3)]GlcNAc
Outline: as §1

[7] = biological target: Fuc(a1-2)[Gal(a1-3)]Gal(b1-4)GlcNAc(b1-2)Man(a1-3)[Fuc(a1-2)[Gal(a1-3)]Gal(b1-4)GlcNAc(b1-2)Man(a1-6)]Man(b1-4)GlcNAc(b1-4)GlcNAc
Outline: as §1

[8] = biological target: Fuc(a1-2)[Gal(a1-4)]Gal(b1-4)GlcNAc
Outline: as §1

[9] = biological target: Fuc(a1-2)[GalNAc(a1-3)]Gal(b1-4)GlcNAc(b1-3)GalNAc
Outline: as §1

[10] = biological target: Fuc(a1-3)[Gal(b1-4)]GlcNAc(b1-6)GalNAc
Outline: as §1

[11] = biological target: Fuc(a1-3)[Gal3S(b1-4)]Glc
Outline: as §1

[12] = biological target: Fuc(a1-3)[GalNAc(b1-4)]GlcNAc
Outline: as §1

[13] = biological target: Gal(a1-3)Gal(b1-3)GlcNAc
Outline: as §1

[14] = biological target: Gal(a1-4)Gal(b1-4)GlcNAc(b1-2)Man(a1-3)[Gal(a1-4)Gal(b1-4)GlcNAc(b1-2)Man(a1-6)]Man(b1-4)GlcNAc(b1-4)GlcNAc
Outline: as §1

[15] = biological target: Gal(b1-3)GalNAc
Outline: as §1

[16] = biological target: Gal(b1-3)GalNAc(b1-4)Gal(b1-4)Glc
Outline: as §1

[17] = biological target: Gal(b1-3)GlcNAc(a1-6)Gal(b1-4)GlcNAc
Outline: as §1

[18] = biological target: Gal(b1-3)GlcNAc(b1-3)Gal(b1-4)GlcNAc(b1-2)Man(a1-3)[Gal(b1-3)GlcNAc(b1-3)Gal(b1-4)GlcNAc(b1-2)Man(a1-6)]Man(b1-4)GlcNAc(b1-4)GlcNAc
Outline: as §1

[19] = biological target: Gal(b1-3)[Fuc(a1-4)]GlcNAc(b1-3)Gal(b1-4)[Fuc(a1-3)]GlcNAc
Outline: as §1

[20] = biological target: Gal(b1-4)Gal
Outline: as §1

[21] = biological target: Gal(b1-4)GlcNAc(b1-2)Man(a1-6)[GlcNAc(b1-2)Man(a1-3)]Man(b1-4)GlcNAc(b1-4)GlcNAc
Outline: as §1

[22] = biological target: Gal(b1-4)GlcNAc(b1-3)Gal(b1-4)GlcNAc(b1-3)Gal(b1-4)GlcNAc(b1-3)Gal(b1-4)GlcNAc(b1-3)Gal(b1-4)GlcNAc(b1-2)Man(a1-3)[Gal(b1-4)GlcNAc(b1-3)Gal(b1-4)GlcNAc(b1-3)Gal(b1-4)GlcNAc(b1-3)Gal(b1-4)GlcNAc(b1-3)Gal(b1-4)GlcNAc(b1-2)Man(a1-6)]Man(b1-4)GlcNAc(b1-4)GlcNAc
Outline: as §1

[23] = biological target: Gal(b1-4)GlcNAc(b1-3)Gal(b1-4)GlcNAc(b1-3)Gal(b1-4)GlcNAc(b1-3)Gal(b1-4)GlcNAc(b1-3)Gal(b1-4)GlcNAc(b1-2)[Gal(b1-4)GlcNAc(b1-3)Gal(b1-4)GlcNAc(b1-3)Gal(b1-4)GlcNAc(b1-3)Gal(b1-4)GlcNAc(b1-3)Gal(b1-4)GlcNAc(b1-6)]Man(a1-6)[Gal(b1-4)GlcNAc(b1-3)Gal(b1-4)GlcNAc(b1-3)Gal(b1-4)GlcNAc(b1-3)Gal(b1-4)GlcNAc(b1-3)Gal(b1-4)GlcNAc(b1-2)Man(a1-3)]Man(b1-4)GlcNAc(b1-4)[Fuc(a1-6)]GlcNAc
Outline: as §1

[24] = biological target: Gal3S(b1-4)[Fuc(a1-3)]Glc6S
Outline: as §1

[25] = biological target: Gal6S(b1-4)GlcNAc6S
Outline: as §1

[26] = biological target: GalNAc(b1-4)GlcNAc(b1-2)Man
Outline: as §1

[27] = biological target: GalNAc(b1-4)GlcNAc6S
Outline: as §1

[28] = biological target: GalNAc3S(b1-4)[Fuc(a1-3)]GlcNAc
Outline: as §1

[29] = biological target: GlcA(b1-3)Gal
Outline: as §1

[30] = biological target: GlcNAc(a1-6)Gal(b1-4)GlcNAc
Outline: as §1

[31] = biological target: GlcNAc(b1-2)[GlcNAc(b1-4)]Man(a1-3)[GlcNAc(b1-2)Man(a1-6)]Man(b1-4)GlcNAc(b1-4)GlcNAc
Outline: as §1

[32] = biological target: GlcNAc(b1-3)Gal(b1-4)Glc
Outline: as §1

[33] = biological target: GlcNAc(b1-4)GlcNAc
Outline: as §1

[34] = biological target: GlcNAc(b1-4)[GlcNAc(b1-6)]GalNAc
Outline: as §1

[35] = biological target: Man(a1-2)Man(a1-2)Man(a1-3)Man
Outline: as §1

[36] = biological target: Man(a1-2)Man(a1-3)[Man(a1-2)Man(a1-6)]Man(a1-6)[Man(a1-2)Man(a1-2)Man(a1-3)]Man
Outline: as §1

[37] = biological target: Neu5Ac(a2-3)Gal
Outline: as §1

[38] = biological target: Neu5Ac(a2-3)Gal(b1-3)GlcNAc(b1-2)Man(a1-3)[Neu5Ac(a2-3)Gal(b1-3)GlcNAc(b1-2)Man(a1-6)]Man(b1-4)GlcNAc(b1-4)GlcNAc
Outline: as §1

[39] = biological target: Neu5Ac(a2-3)Gal(b1-3)[Fuc(a1-4)]GlcNAc(b1-3)Gal(b1-4)[Fuc(a1-3)]GlcNAc
Outline: as §1

[40] = biological target: Neu5Ac(a2-3)Gal(b1-4)Glc
Outline: as §1

[41] = biological target: Neu5Ac(a2-3)[Neu5Ac(a2-6)]GalNAc
Outline: as §1

[42] = biological target: Neu5Ac(b2-6)GalNAc
Outline: as §1

B1: FimA (Actinomyces oris) (protein)
chain: MHHHHHHSSGVDLGTENLYFQSNAETPNYGNIKTDATGSLVIHKHLTGGGKDIGTPTGTAQNADDKGPAVEGVVFTAYPITDINLKDPAGWDTISNLSRTGVPDSACANPAAPTLGAHQFGTPKVSPATTKEGLATITEMPVQAYLVCETTTPGDIVQKAKPFVVTIPHPNTAAGADGQWIYDVNVYPKNEAIDVDKTIQAQKLNGYGVGSLIKFPVESTAPTLDAKSFYKYFQLKDTLDERLSEVTATDVSLEGTPLQPTDYKVETKQQTVTVTFTAEGLKKIKAAPGKKVSAVFQGKVTKAGNGAITNRAQVISDTLYAEQPPTPETPPTDPENPPTSDEVISRWGDLSIKKVDTHQQGQTKAGLQGAQFQLYKAKNAYANTCSNEKEGAPIAINGQTTLTTDAQGAIDIKGLFISDSIDGADRDNQVNAMERCYVLVETKAPAGYVLPAGNGAATPVKVKAGEETTDNVTVENTKQSVPGLPLTG
[1]
  glycan array binding signal (z-score): 11.8
[2]
  glycan array binding signal (z-score): -0.927
[3]
  glycan array binding signal (z-score): -0.719
[4]
  glycan array binding signal (z-score): -0.627
[5]
  glycan array binding signal (z-score): -0.358
[6]
  glycan array binding signal (z-score): -0.317
[7]
  glycan array binding signal (z-score): 5.11
[8]
  glycan array binding signal (z-score): 5.14
[9]
  glycan array binding signal (z-score): -0.408
[10]
  glycan array binding signal (z-score): -0.64
[11]
  glycan array binding signal (z-score): -0.294
[12]
  glycan array binding signal (z-score): 3.5
[13]
  glycan array binding signal (z-score): -0.412
[14]
  glycan array binding signal (z-score): -0.497
[15]
  glycan array binding signal (z-score): 0.278
[16]
  glycan array binding signal (z-score): 3.27
[17]
  glycan array binding signal (z-score): -0.165
[18]
  glycan array binding signal (z-score): -0.744
[19]
  glycan array binding signal (z-score): 0.459
[20]
  glycan array binding signal (z-score): 0.292
[21]
  glycan array binding signal (z-score): -0.044
[22]
  glycan array binding signal (z-score): 3.42
[23]
  glycan array binding signal (z-score): 5.1
[24]
  glycan array binding signal (z-score): 3.23
[25]
  glycan array binding signal (z-score): 4.75
[26]
  glycan array binding signal (z-score): -0.783
[27]
  glycan array binding signal (z-score): 4.1
[28]
  glycan array binding signal (z-score): -0.099
[29]
  glycan array binding signal (z-score): 0.311
[30]
  glycan array binding signal (z-score): -1.18
[31]
  glycan array binding signal (z-score): -0.403
[32]
  glycan array binding signal (z-score): -0.311
[33]
  glycan array binding signal (z-score): -0.621
[34]
  glycan array binding signal (z-score): -0.564
[35]
  glycan array binding signal (z-score): 4.88
[36]
  glycan array binding signal (z-score): -0.88
[37]
  glycan array binding signal (z-score): -0.143
[38]
  glycan array binding signal (z-score): -0.233
[39]
  glycan array binding signal (z-score): 0.196
[40]
  glycan array binding signal (z-score): -0.06
[41]
  glycan array binding signal (z-score): 0.518
[42]
  glycan array binding signal (z-score): -0.85
